Measurements: PubChem BioAssay AID1159580 (chemical genetic matrix, 2015)
The campaign covered roughly 5,500 compounds. About 2,000 (36%) were called active. Not shown: some 18% with an inconclusive outcome. Rule as the data show it: active = normalized growth mostly below about 0.91 (no sharp cut-off); inconclusive = no clear call, values can overlap the other calls; inactive = mostly above about 0.92. This is one part of the list.

Test: chemical genetic growth profiling, strain panel (AID 1159580);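 also: tested at 20 µM; growth read once vehicle control cultures reached saturation at 30 °C; 1 = growth at the plate median or of vehicle wells; lower values mean less growth of the strain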
Details: growth OD

Measured: normalized growth

C=C1C2CC[C@H]3[C@]4(C)C[C@H](OC5OC(CO)C(OS(=O)(=O)O)C(OS(=O)(=O)O)C5OC(=O)CC(C)C)C[C@@H](C(=O)O)[C@H]4CC[C@]3(C2)[C@H]1O (some centres undefined)
inactive: S. cerevisiae deletion strains, locus YJR043C, strain POL32, stronger effect = lower value 1 | S. cerevisiae deletion strains, locus YJR075W, strain HOC1, stronger effect = lower value 1.01 | S. cerevisiae deletion strains, locus YKL009W, strain mrt4, stronger effect = lower value 0.984 | S. cerevisiae deletion strains, locus YKL068W, stronger effect = lower value 0.981 | S. cerevisiae deletion strains, locus YKL085W, strain MDH1 (second series), stronger effect = lower value 0.97 | S. cerevisiae deletion strains, locus YKL085W, strain MDH1, stronger effect = lower value 0.97 | S. cerevisiae deletion strains, locus YKL160W, strain elf1, stronger effect = lower value 0.984 | S. cerevisiae deletion strains, locus YKL190W, strain CNB1, stronger effect = lower value 1.01 | S. cerevisiae deletion strains, locus YKR001C, strain vps1, stronger effect = lower value 0.976 | S. cerevisiae deletion strains, locus YKR026C, strain gcn3, stronger effect = lower value 1.01 | S. cerevisiae deletion strains, locus YKR091W, strain srl3, stronger effect = lower value 1.01 | S. cerevisiae deletion strains, locus YLL001W, strain dnm1, stronger effect = lower value 1.03 | S. cerevisiae deletion strains, locus YLL026W, stronger effect = lower value 1.01 | S. cerevisiae deletion strains, locus YLL041C, strain sdh2, stronger effect = lower value 1.01 | S. cerevisiae deletion strains, locus YLR027C, strain aat2, stronger effect = lower value 1.01 | S. cerevisiae deletion strains, locus YLR039C, strain RIC1, stronger effect = lower value 0.99 | S. cerevisiae deletion strains, locus YLR058C, strain SHM2, stronger effect = lower value 1.01 | S. cerevisiae deletion strains, locus YLR102C, strain apc9, stronger effect = lower value 0.983 | S. cerevisiae deletion strains, locus YLR221C, strain rsa3, stronger effect = lower value 0.995 | S. cerevisiae deletion strains, locus YLR258W, strain gsy2, stronger effect = lower value 1.02 | S. cerevisiae deletion strains, locus YLR262C, strain YPT6 (second series), stronger effect = lower value 1.01 | S. cerevisiae deletion strains, locus YLR262C, strain YPT6, stronger effect = lower value 0.994 | S. cerevisiae deletion strains, locus YLR268W, strain sec22, stronger effect = lower value 0.987 | S. cerevisiae deletion strains, locus YLR320W, strain mms22, stronger effect = lower value 1.01 | S. cerevisiae deletion strains, locus YLR330W, strain CHS5, stronger effect = lower value 1.01 | S. cerevisiae deletion strains, locus YLR342W, strain FKS1 (second series), stronger effect = lower value 1.01 | S. cerevisiae deletion strains, locus YLR342W, strain FKS1, stronger effect = lower value 1.01 | S. cerevisiae deletion strains, locus YLR357W, strain rsc2, stronger effect = lower value 0.986 | S. cerevisiae deletion strains, locus YLR370C, strain arc18, stronger effect = lower value 1 | S. cerevisiae deletion strains, locus YLR371W, strain rom2, stronger effect = lower value 0.987 | S. cerevisiae deletion strains, locus YLR384C, strain iki3, stronger effect = lower value 0.991 | S. cerevisiae deletion strains, locus YLR418C, strain cdc73, stronger effect = lower value 1 | S. cerevisiae deletion strains, locus YML016C, strain PPZ1, stronger effect = lower value 1.01 | S. cerevisiae deletion strains, locus YML032C, strain rad52, stronger effect = lower value 0.984 | S. cerevisiae deletion strains, locus YML120C, strain ndi1, stronger effect = lower value 1.01 | S. cerevisiae deletion strains, locus YML124C, strain tub3, stronger effect = lower value 0.987 | S. cerevisiae deletion strains, locus YMR058W, strain fet3, stronger effect = lower value 1.01 | S. cerevisiae deletion strains, locus YMR078C, strain ctf18, stronger effect = lower value 0.982 | S. cerevisiae deletion strains, locus YMR125W, strain sto1, stronger effect = lower value 1.02 | S. cerevisiae deletion strains, locus YMR129W, stronger effect = lower value 0.992 | S. cerevisiae deletion strains, locus YMR205C, strain PFK2, stronger effect = lower value 1.03 | S. cerevisiae deletion strains, locus YMR223W, strain ubp8, stronger effect = lower value 0.977 | S. cerevisiae deletion strains, locus YMR231W, strain pep5, stronger effect = lower value 1.01 | S. cerevisiae deletion strains, locus YMR263W, strain SAP30, stronger effect = lower value 1.02 | S. cerevisiae deletion strains, locus YMR307W, strain GAS1, stronger effect = lower value 1.05 | S. cerevisiae deletion strains, locus YNL067W, strain RPL9B, stronger effect = lower value 1.02 | S. cerevisiae deletion strains, locus YNL071W, strain lat1, stronger effect = lower value 1.01 | S. cerevisiae deletion strains, locus YNL128W, strain TEP1, stronger effect = lower value 1.02 | S. cerevisiae deletion strains, locus YNL153C, strain GIM3, stronger effect = lower value 1.03 | S. cerevisiae deletion strains, locus YNL209W, strain ssb2, stronger effect = lower value 1 | S. cerevisiae deletion strains, locus YNL233W, strain BNI4, stronger effect = lower value 1.02 | S. cerevisiae deletion strains, locus YNL248C, strain rpa49, stronger effect = lower value 0.974 | S. cerevisiae deletion strains, locus YNL250W, strain rad50, stronger effect = lower value 0.972 | S. cerevisiae deletion strains, locus YNL271C, strain bni1, stronger effect = lower value 0.972 | S. cerevisiae deletion strains, locus YNL298W, strain CLA4, stronger effect = lower value 0.977 | S. cerevisiae deletion strains, locus YNL307C, strain MCK1, stronger effect = lower value 0.986 | S. cerevisiae deletion strains, locus YNL322C, strain KRE1 (second series), stronger effect = lower value 1 | S. cerevisiae deletion strains, locus YNL322C, strain KRE1, stronger effect = lower value 1.01 | S. cerevisiae deletion strains, locus YNR049C, strain mso1, stronger effect = lower value 1.01 | S. cerevisiae deletion strains, locus YNR052C, strain pop2, stronger effect = lower value 0.97 | S. cerevisiae deletion strains, locus YOL006C, strain TOP1, stronger effect = lower value 1.07 | S. cerevisiae deletion strains, locus YOL012C, strain htz1 0.954 | S. cerevisiae deletion strains, locus YOL147C, strain pex11, stronger effect = lower value 0.992 | S. cerevisiae deletion strains, locus YOR001W, strain rrp6, stronger effect = lower value 0.992 | S. cerevisiae deletion strains, locus YOR061W, strain CKA2, stronger effect = lower value 1.01 | S. cerevisiae deletion strains, locus YOR069W, strain VPS5, stronger effect = lower value 1.01 | S. cerevisiae deletion strains, locus YOR070C, strain gyp1, stronger effect = lower value 1 | S. cerevisiae deletion strains, locus YOR080W, strain dia2, stronger effect = lower value 1.02 | S. cerevisiae deletion strains, locus YOR083W, strain WHI5, stronger effect = lower value 0.976 | S. cerevisiae deletion strains, locus YOR106W, strain vam3, stronger effect = lower value 0.991 | S. cerevisiae deletion strains, locus YOR136W, strain idh2, stronger effect = lower value 0.988 | S. cerevisiae deletion strains, locus YOR144C, strain elg1, stronger effect = lower value 0.99 | S. cerevisiae deletion strains, locus YOR184W, strain ser1, stronger effect = lower value 0.958 | S. cerevisiae deletion strains, locus YOR265W, strain rbl2, stronger effect = lower value 1.01 | S. cerevisiae deletion strains, locus YOR270C, strain vph1, stronger effect = lower value 1.01 | S. cerevisiae deletion strains, locus YOR290C, strain snf2, stronger effect = lower value 0.986 | S. cerevisiae deletion strains, locus YOR316C, strain cot1, stronger effect = lower value 0.991 | S. cerevisiae deletion strains, locus YPL051W, strain arl3, stronger effect = lower value 0.995 | S. cerevisiae deletion strains, locus YPL055C, strain LGE1, stronger effect = lower value 1.05 | S. cerevisiae deletion strains, locus YPL078C, strain atp4, stronger effect = lower value 0.993 | S. cerevisiae deletion strains, locus YPL106C, strain sse1, stronger effect = lower value 1.01 | S. cerevisiae deletion strains, locus YPL240C, strain hsp82, stronger effect = lower value 1.01 | S. cerevisiae deletion strains, locus YPL241C, strain CIN2, stronger effect = lower value 1.02 | S. cerevisiae deletion strains, locus YPR119W, strain clb2, stronger effect = lower value 0.986 | S. cerevisiae deletion strains, locus YPR141C, strain kar3, stronger effect = lower value 0.969 | S. cerevisiae deletion strains, locus YPR163C, strain tif3, stronger effect = lower value 0.992 | S. cerevisiae deletion strains, locus YPR167C, strain met16, stronger effect = lower value 0.985 | S. cerevisiae deletion strains, strain wtn01, stronger effect = lower value 0.98 | S. cerevisiae strains, strain wild type, stronger effect = lower value 1.01
